Assay outcomes from PubChem.
Hits are enriched below; roughly 2.2% of the tested compounds scored in any of these assays.
KLF5 inhibitor: kruppel-like factor 5 inhibition; DLD-1 KLF5 promoter-luciferase reporter, luminescence; inhibition, % at 5 µM; 290,000 compounds, 0.23% hits; AID 1700;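 active = inhibition above a per-plate limit of that plate's mean compound inhibition plus 3 SD, cut at about 60% in these data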;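 note: 0% = DMSO wells and 100% = LY294002 at 200 µM; higher means less KLF5 promoter-driven luciferase light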
IEC-6 tox-1: kills IEC-6 intestinal cells in KLF5 counter-screen | IEC-6 cytotoxicity, luminescence viability | AID 1825 | 290,000 compounds, 0.78% hits | inhibition, % at 5 µM;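 note: 0% = plate median of test compound wells and 100% = cytotoxic reference compound wells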
aSyn 5UTR inh: MLPCN primary screen, SNCA 5' untranslated region; alpha-synuclein 5'UTR reporter, inhibitor activity; inhibition, % (tested at 7.5 µM); 300,000 compounds, 0.82% hits; in the data active = inhibition above about 60%; inconclusive = no clear call, values can overlap the other calls;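 note: H4 neuroglioblastoma cells stably carrying SNCA 5'UTR luciferase fusion; 0% = DMSO wells and 100% = positive control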
Ba/F3 V617F tox: loss of viability in JAK2V617F-driven Ba/F3 cells; inhibition, % at 5.6 µM; AID 1446; Ba/F3 EpoR-JAK2V617F viability, ATP luminescence; 220,000 compounds, 1.1% hits;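 active = inhibition above the campaign mean plus 3 SD over all tested compounds, cut at about 24% in these data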;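 note: cytokine-independent growth of Ba/F3 cells driven by EpoR plus mutant JAK2; 0% = DMSO-treated cells and 100% = JAK inhibitor I control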
APP transl inh: APP translation inhibition. SH-SY5Y APP 5'UTR-luciferase reporter, luminescence. inhibition, % at 2 µM. 190,000 compounds, 0.82% hits;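 active = inhibition above a set limit, derived from the sample mean plus 3 SD, cut at about 45% in these data; inconclusive = one replicate passes the limit while the other fails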
BaF3 tox: parental Ba/F3 viability inhibition as JAK2V617F counter-screen; AID 1486; inhibition, % at 5.6 µM; CellTiter-Glo ATP luminescence; 220,000 compounds, 1.1% hits;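 active = inhibition above a per-campaign cutoff, the mean inhibition of all tested compounds plus 3 SD, cut at about 27% in these data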;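 note: 0% = DMSO wells and 100% = JAK Inhibitor I control wells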
KLF5 inh confirm: confirmation of KLF5 inhibitors. inhibition, % at 4 µM. DLD-1 KLF5 promoter firefly luciferase reporter, luminescence. 610 compounds, 79% hits. shares compounds with KLF5 inhibitor;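 active = inhibition above a set limit taken from the earlier primary screen, cut at about 63% in these data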;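 note: 0% = DMSO wells and 100% = LY294002 at 200 µM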
IEC-6 tox-2: kills rat IEC-6 cells in KLF5 counter-screen; shares compounds with KLF5 inhibitor; inhibition, % at 4 µM; AID 1905; IEC-6 rat intestinal cells, viability luminescence; 610 compounds, 56% hits; in the data active = inhibition above about 23%;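 note: cells exposed to compounds for 48 hours before viability read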
IEC-6 tox confirm: IEC-6 cytotoxicity, confirmation assay; 1,900 compounds, 63% hits; AID 1907; shares compounds with IEC-6 tox-1; IEC-6 rat intestinal epithelial viability, luminescence; inhibition, % at 5 µM;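 note: 0% = vehicle and 100% = reference cytotoxic drug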
* = called active by the depositor. Cut-off read from the data, not from the text of the source, unless noted: active = inhibition above about 22%; inactive = the rest.

How did CC(=O)NC(Cc1ccc(N(CCCl)CCCl)cc1)C(=O)NCC(=O)NCC(=O)O (configuration not stated) do in these assays?
KLF5 inhibitor: -19; IEC-6 tox-1: -3; aSyn 5UTR inh: 6; Ba/F3 V617F tox: -2; APP transl inh: 7; BaF3 tox: 3

Results for Cc1nc2cc(-c3cccc(F)c3)nn2c(C)c1CCC(=O)N1CCC2(CC1)OCCO2 ?
KLF5 inhibitor: -5; IEC-6 tox-1: -1; aSyn 5UTR inh: 77*; Ba/F3 V617F tox: -4; APP transl inh: 27; BaF3 tox: -1

What do the screens show for `CN1CC=C(c2c[nH]c3ccccc23)CC1`?
KLF5 inhibitor: 15; IEC-6 tox-1: -1; aSyn 5UTR inh: -5; Ba/F3 V617F tox: 29*; APP transl inh: -1; BaF3 tox: 61*

How did CCCN1CCCC(C(=O)c2cc(C)c(OC)c(C)c2)C1 (configuration not stated) do in these assays?
KLF5 inhibitor: -16; IEC-6 tox-1: 6; aSyn 5UTR inh: 3

How did Cc1nn(Cc2ccc(Cl)cc2Cl)c(Cl)c1C(=O)O do in these assays?
KLF5 inhibitor: -13; IEC-6 tox-1: -11; aSyn 5UTR inh: 12; Ba/F3 V617F tox: -1; APP transl inh: 6; BaF3 tox: 4

Results for CC1N=C(c2ccccc2Cl)c2cc(Br)ccc2NC1=O (configuration not stated) ?
KLF5 inhibitor: -2; IEC-6 tox-1: 1; aSyn 5UTR inh: 24

Results for Cc1cc(C)[n+](C2C3CC4CC(C3)CC2C4)o1 (configuration not stated) ?
KLF5 inhibitor: 23; IEC-6 tox-1: -3; aSyn 5UTR inh: 12; Ba/F3 V617F tox: 68*; APP transl inh: 0; BaF3 tox: 66*

How did C/C=C(\C)C(=O)N[C@@H](c1ccccc1)[C@@H](O)C(=O)O[C@H]1C[C@@]2(O)[C@@H](OC(=O)c3ccccc3)C3[C@](C)(C(=O)[C@H](OC(C)=O)C(=C1C)C2(C)C)[C@@H](O)C[C@H]1OC[C@@]31OC(C)=O (some centres not stated) do in these assays?
KLF5 inhibitor: 64*; IEC-6 tox-1: 88*; aSyn 5UTR inh: 104*; KLF5 inh confirm: 88*; IEC-6 tox-2: 78*; IEC-6 tox confirm: 72*

How did CC1CCN(CC#CCOc2ccc(Cl)cc2)CC1 do in these assays?
KLF5 inhibitor: -15; IEC-6 tox-1: -2; aSyn 5UTR inh: -4

Results for CCC(C)NC(=O)CCC(=O)OC1O[C@H]2OC3(C)CC[C@H]4[C@H](C)CCC(C1C)C24OO3 (some centres not stated) ?
KLF5 inhibitor: 84*; IEC-6 tox-1: 35*; aSyn 5UTR inh: 9; IEC-6 tox confirm: 23*

What do the screens show for `CC(=O)OC(C)(C)/C=C/C(=O)C(C)(O)C1[C@H](O)C[C@@]2(C)C3CC=C4C(CC[C@@H](O)C4(C)C)[C@]3(CO)C(=O)C[C@]12C` (some centres not stated)?
KLF5 inhibitor: 90*; IEC-6 tox-1: 99*; aSyn 5UTR inh: 86*; KLF5 inh confirm: 93*; IEC-6 tox-2: 96*; IEC-6 tox confirm: 97*

How did CC12CC[C@H]3[C@@H](CCC4(O)C[C@H](O)CCC34/C=N/NC(=O)c3ccccc3O)C1(O)CCC2C1=CC(=O)OC1 (some centres not stated) do in these assays?
KLF5 inhibitor: -26; IEC-6 tox-1: -2; aSyn 5UTR inh: 77*; Ba/F3 V617F tox: -2; BaF3 tox: 0

How did COc1ccc(OCC#CCN2CCNCC2)cc1 do in these assays?
KLF5 inhibitor: -11; IEC-6 tox-1: 2; aSyn 5UTR inh: 2

Results for CC1(C)CC(CCNCc2ccc3c(c2)OCO3)(Cc2ccccc2)CCO1 (configuration not stated) ?
KLF5 inhibitor: -14; IEC-6 tox-1: 0; aSyn 5UTR inh: 14; Ba/F3 V617F tox: 0; APP transl inh: -2; BaF3 tox: 8

How did O=C1CN(O)C(c2ccccc2)=c2cc(Cl)ccc2=N1 do in these assays?
KLF5 inhibitor: -58; IEC-6 tox-1: -3; aSyn 5UTR inh: 6

How did N=c1c2c(n(Cc3ccc(Cl)cc3Cl)c3c1CCC3)CCCC2 do in these assays?
KLF5 inhibitor: 13; IEC-6 tox-1: 14; aSyn 5UTR inh: 8; Ba/F3 V617F tox: 92*; APP transl inh: 2; BaF3 tox: 70*

Results for C[C@@H]1O[C@@H](O[C@H]2C[C@@H](O)[C@]3(CO)[C@H]4[C@H](O)C[C@]5(C)[C@@H](C6COC(=O)C6)CC[C@]5(O)[C@@H]4CC[C@]3(O)C2)[C@H](O)[C@H](O)[C@H]1O (some centres not stated) ?
KLF5 inhibitor: 64*; IEC-6 tox-1: 2; aSyn 5UTR inh: 115*; Ba/F3 V617F tox: 4; APP transl inh: 93*; BaF3 tox: 6; KLF5 inh confirm: 71*; IEC-6 tox-2: 3

Results for CCOP(=O)(OCC)Oc1cc(C)c(N(C)C)c(C)c1 ?
KLF5 inhibitor: -12; IEC-6 tox-1: -4; aSyn 5UTR inh: 11; Ba/F3 V617F tox: 1; BaF3 tox: 1

Results for Cc1nn(Cc2ccccc2Cl)c(C)c1C(=O)OCC(=O)NC1CCS(=O)(=O)C1 (configuration not stated) ?
KLF5 inhibitor: -1; IEC-6 tox-1: -1; aSyn 5UTR inh: 5; Ba/F3 V617F tox: 0; APP transl inh: 7; BaF3 tox: 4

Results for C=C1C(=O)O[C@@H]2C[C@@H](C)[C@@H]3C=CC(=O)[C@@]3(C)[C@@H](O)[C@H]12 ?
aSyn 5UTR inh: 119*

What do the screens show for `COC(=O)C1=C(c2ccc(S(C)(=O)=O)cc2)C[C@@H]2CC[C@H]1N2C(=O)NCCNC(C)=O`?
aSyn 5UTR inh: 7
